Shown are actives, neighbours in structure and some others; about 2.3% of the full set was active somewhere.
Mcl1 Noxa PPI: disrupts binding of human Mcl-1 to Noxa peptide | AID 1022 | TR-FRET Mcl-1/Noxa peptide binding, 2 h | 1.5% of 220,000 active | inhibition, % at 21.7 µM | Q07820;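 active means compounds that cut the protein-peptide binding signal by more than 50% relative to plate controls in a single-dose test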;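 further: His-tagged Mcl-1 with rhodamine Noxa BH3 peptide and terbium anti-His antibody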
GLD-1 TGE inh: GLD-1-TGE RNA interaction inhibition (C. elegans). Q17339. purified GLD-1 + fluorescein TGE RNA, fluorescence polarization. inhibition, % at 5.96 µM. 0.44% of 320,000 active;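 active means percent inhibition above a per-plate cutoff, the plate mean of test compounds plus 3 SD, cut at about 30% in these data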
Mcl1 Bid PPI: disrupts binding of human Mcl-1 to Bid peptide; inhibition, % at 21.7 µM; TR-FRET Mcl-1/Bid-Dy647 peptide binding, 1536-well; 0.97% of 220,000 active; Q07820; AID 1021;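 active means compounds that cut the binding signal by more than half at the single screening dose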;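 further: His-tagged Mcl-1 with europium anti-His antibody binding Bid BH3 peptide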
MCL1-BIM inh: inhibitors of human MCL1 binding to BIM-BH3 peptide. GST-MCL1 / FITC-Bim-BH3 fluorescence polarization. 0.68% of 320,000 active. Q07820. inhibition, % at 10.9 µM;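 active means inhibition above the mean inhibition of all tested compounds plus 3 SD, set per campaign, cut at about 40% in these data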;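 further: higher means more loss of mP so more displacement of Bim peptide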
Bcl-xL primary: blocks human Bcl-xL binding to Bim BH3 peptide | Q07817 | GST-Bcl-xL / FITC-Bim BH3 peptide fluorescence polarization | inhibition, % at 10.9 µM | 0.7% of 320,000 active | AID 2129;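 active means inhibition above the mean of all tested compounds plus 3 SD, cutoff set per campaign, cut at about 30% in these data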;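 further: inhibitors lower millipolarization by displacing the labeled peptide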
Target sequence (Q07817 whole entry, looked up): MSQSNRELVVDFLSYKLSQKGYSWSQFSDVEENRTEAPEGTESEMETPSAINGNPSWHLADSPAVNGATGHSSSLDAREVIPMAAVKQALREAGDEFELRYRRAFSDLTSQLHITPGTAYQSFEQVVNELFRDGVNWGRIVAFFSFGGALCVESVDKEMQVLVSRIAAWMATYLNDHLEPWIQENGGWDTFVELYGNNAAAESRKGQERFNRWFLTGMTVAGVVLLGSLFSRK
Mcl-1 Bim block: inhibitors of Bim-Mcl-1 interaction, human. inhibition, % at 10 µM. Bead-based flow cytometry, Bim peptide-Mcl-1 binding. 0.1% of 190,000 active; in the data active means inhibition above about 40%
Hits are given with their value; i = inactive; nt = no result given.

SMILES	Mcl1 Noxa PPI	GLD-1 TGE inh	Mcl1 Bid PPI	MCL1-BIM inh	Bcl-xL primary	Mcl-1 Bim block
CCc1nnc(NC(=O)CSc2ccc(-c3nc4ccc(C)cc4[nH]3)cn2)s1	58	i	i	i	i	i
O=C(Nc1ccc2nc3ccccc3nc2c1)c1ccc(Br)cc1	i	i	i	i	i	i
CN(C)c1ccc(Nc2nc(-c3cccnc3)cs2)cc1	60.2	i	i	i	i	i
CSc1c(CC(=O)Nc2ccccc2Cl)n(Cc2ccccc2)c2ccccc12	nt	i	i	i	i	i
CCn1c2ccc(C)cc2c2n[nH]c(=S)nc21	nt	i	nt	i	i	nt
CCOC(=O)c1ccc(N2C=C(C(=O)OC)C(c3cccc(O)c3)C(C(=O)OC)=C2)cc1	nt	i	nt	i	i	nt
CCCCC1(c2ccc(F)cc2)NC(=O)N(CC(=O)Nc2ccc(N3CCOCC3)cc2)C1=O (centres undefined)	nt	i	nt	nt	nt	nt
COc1cc(/C=C2\C(=O)N(c3ccc(NC(C)=O)cc3)N=C2c2ccccc2)ccc1O	58	i	i	i	i	i
COc1ccc(C2CC(=O)C3=C(C2)Nc2ccccc2NC3c2coc3ccccc3c2=O)cc1OC (centres undefined)	i	i	i	i	i	42.0
C/C(N)=C(/C#N)C(=O)CSc1nc2cc(Cl)ccc2s1	53	i	i	i	i	i
CCN(CC)c1ccc(NC(=O)/C=C\c2ccccc2Cl)cc1	91	i	i	i	i	i
CCCc1nc2oc3cc(OC)ccc3c(=O)c2c(=O)n1CCc1ccccc1	i	i	69	i	i	nt
Oc1ccc(-c2csc(-c3ccccc3)n2)cc1O	62	i	i	i	i	i
CCOc1ccc(NC(=O)C2Cc3ccccc3CN2S(=O)(=O)CC)cc1 (centres undefined)	i	i	i	i	i	i
COc1cccc(C(=O)NCC(=O)N2CCC3(CC2)NCCc2[nH]cnc23)c1OC	nt	i	nt	i	i	nt
Cc1cccc(C(=O)OCC(=O)NCCNC(=O)COC(=O)c2cccc(C)c2C)c1C	nt	i	nt	i	i	nt
c1ccc(Nc2cccc(Nc3ccccc3)c2)cc1	88	i	i	i	i	i
Clc1cccc(Cl)c1CON/C=N/c1ncnc2sccc12	i	i	87	i	i	i
CC1Cc2ccccc2N1C(=O)CCn1cccn1 (centres undefined)	nt	i	nt	i	i	nt
COc1ccc(/C=N/NC(=O)Nc2cccc3nsnc23)cc1	i	i	53	i	i	i
CC(=O)Nc1ccc(N2CCCC2)cc1	i	i	i	i	i	i
COCCn1c(-c2ccc(C)cc2)nc2oc3cc(OC)ccc3c(=O)c2c1=O	i	i	53	i	i	nt
Cc1cc(C)nc(N(C#N)S(=O)(=O)c2ccccc2Cl)n1	i	i	89.2	i	i	i
CCCCn1c(-c2ccc(C(C)(C)C)cc2)nc2cc3[nH]c(=O)c(C(C)C)nc3cc21	nt	i	nt	i	i	nt
COC(=O)c1ccccc1S(=O)(=O)N1CCn2cccc2C1C (centres undefined)	i	i	69	i	i	i
SMILES	Mcl1 Noxa PPI	GLD-1 TGE inh	Mcl1 Bid PPI	MCL1-BIM inh	Bcl-xL primary	Mcl-1 Bim block
COc1ccc(CCNC(=O)CN2C(=O)NC(Cc3c[nH]c4ccccc34)C2=O)cc1 (centres undefined)	nt	i	nt	i	i	nt
Cc1cccc(NC(=O)c2nc[nH]c2C(=O)N2CCN(c3ccccc3)CC2)c1	nt	i	nt	nt	nt	nt
O=C(Cc1ccc(Br)cc1)NC1CCCCC1	i	i	i	i	i	i
COc1cccc(/C=N/n2c(SC)nnc2-c2ccccc2)c1O	51	i	i	i	i	i
CCC(CC)N1CCN(CC2CC=CCC2)CC1 (centres undefined)	i	i	i	i	i	i
C/C(N)=C(/C#N)C(=O)CSc1cc(Cl)ccc1Cl	i	i	i	i	i	i
CCOC(=O)c1c(C)[nH]c(C(=O)OCC(=O)N2CCN(S(=O)(=O)c3ccc(C)cc3C)CC2)c1C	nt	i	nt	i	i	nt
COc1ccc(C(=O)NC2CCN(CC(=O)Nc3cccc(OC)c3)CC2)cc1	nt	i	nt	i	i	nt
CC(OC(=O)c1ccc2c(=O)n3c(nc2c1)CCCCC3)C(=O)Nc1ccc(Cl)cn1 (centres undefined)	i	i	i	i	i	i
CCOC(=O)c1c(N)sc(=S)c2c1CCC2	57	i	54	46	37	i
Cn1c2ccccc2c2nnc(SCC(=O)Nc3cccc(O)c3)nc21	nt	i	nt	i	i	nt
CCOc1ncccc1C(=O)Nc1cc(S(=O)(=O)N(CC)CC)ccc1N1CCOCC1	nt	i	nt	nt	nt	nt

From PubChem
